In PubChem BioAssay (NCATS) one finds Potency and outcome data, which are given here for 16 compounds.

Results filed as inconclusive are left out. The source made the active and inactive calls. Calls follow the shape of the dose curve; as a rule, active = well fitted inhibition curve with a large enough effect; inconclusive = small, poorly fitted or top-dose-only effect; inactive = flat fitted curve, though single readings scatter.

Holding throughout (assay): qHTS profiling for inhibitors of Plasmodium falciparum proliferation (AID 504749); also: nearly all actives have a fitted effect of over 60% in size
Common to all, as to conditions: P. falciparum in erythrocytes, SYBR Green DNA, 72 h; series mostly up to 28.7 µM

The subject of one assay is CP237. The gist of the method:
(§1)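 Each compound contacts P. falciparum-infected red blood cells for 72 h at 37 C; lysis buffer (Tris, EDTA, saponin, Triton X, SYBR Green I) is added and fluorescence measured next morning; values normalized to controls.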

For another assay, the system named is CP238. The gist of the method: as §1
Another assay relates to CP247. The essentials:
as §1

A further assay deals with CP250. The essentials: as §1
The subject of another assay is CP252. The gist of the method: as §1
A further assay concerns CP256. The gist of the method:
as §1

A further assay concerns CP260. The essentials: as §1
A further assay concerns CP262. The essentials:
as §1

A further assay deals with CP265. The gist of the method:
as §1

The test system of a further assay is CP266. The essentials: as §1
Potency is read from the fitted curve at half-maximal effect.

`NCCS`: the Potency result in the assay with CP237, in the assay on CP247 and with CP265 was “inactive” each time. The call with CP238, with CP250, with CP252, in the assay on CP256, with CP260 and with CP262 was inactive. In addition, the outcome with CP266 was inactive.

As to `O=C(O)Cc1cccc2ccccc12`, the Potency entry with CP237, in the assay on CP247 and in the assay with CP265 was “inactive” throughout. Besides, the call with CP238, in the assay on CP250, with CP252, in the assay on CP256, with CP260 and in the assay on CP262 was inactive. Besides, in the assay with CP266, the result was inactive.

As for `C[N+](C)(C)CCCCCC[N+](C)(C)C`, the Potency entry in the assay with CP237, in the assay with CP247 and in the assay with CP265 was “inactive” throughout. Also, the outcome with CP238, in the assay with CP250, in the assay with CP252, with CP256, with CP260 and in the assay with CP262 was inactive. The result in the assay with CP266 was inactive.

As for `CCN(CC)C(=O)c1ccc(O)c(OC)c1`, the Potency entry in the assay on CP237, with CP247 and in the assay on CP265 was “inactive” in each case. In addition, the compound was classed as inactive with CP238, with CP250, with CP252, in the assay with CP256, with CP260 and with CP262. In addition, in the assay on CP266, the result was inactive.

Take `Cc1cccc(C)c1OCC(C)N` (stereo unspecified): the Potency with CP237 is 6.31 µM (active). The outcome in the assay on CP238, in the assay with CP250, in the assay on CP252, in the assay with CP256, with CP260 and in the assay with CP262 was inactive. The Potency entry in the assay on CP247 was “inactive”.

Consider `COc1ccccc1N1CCN(CCCNc2cc(=O)n(C)c(=O)n2C)CC1`, for which the Potency result in the assay with CP237, in the assay on CP247 and in the assay on CP265 was “inactive” in each case. Besides, the compound was classed as inactive in the assay with CP238, in the assay on CP250, in the assay on CP252, in the assay with CP256, in the assay with CP260 and with CP262. For the same compound, the compound was called inactive in the assay with CP266.

On to `CC/C(=C(\c1ccccc1)c1ccc(OCCN(C)C)cc1)c1ccccc1`, for which the outcome in the assay with CP262 and in the assay with CP266 was inactive.

As to `CC(=O)CCCCn1c(=O)c2c(ncn2C)n(C)c1=O`, the Potency entry in the assay on CP237, in the assay on CP247 and in the assay on CP265 was “inactive” throughout. The result in the assay on CP238, with CP250, with CP252, in the assay on CP256, in the assay with CP260 and with CP262 was inactive. The outcome in the assay with CP266 was inactive.

Consider `O=C1Nc2ccc(Cl)cc2C(C#CC2CC2)(C(F)(F)F)O1` (stereo unspecified), for which the Potency result in the assay on CP237, in the assay with CP247 and in the assay on CP265 was “inactive” throughout. Besides, the compound was called inactive with CP238, in the assay with CP250, in the assay on CP252, in the assay with CP256, in the assay on CP260 and with CP262.

As for `O=C1NCC2(CCN(CCc3ccccc3)CC2)O1`, the Potency result with CP237, with CP247 and in the assay on CP265 was “inactive” throughout. Besides, the compound was called inactive with CP238, with CP250, with CP252, in the assay with CP256, in the assay on CP262 and with CP266.

As for `CCN(CC)CCNC(=O)c1ccc(N)cc1`, the Potency result with CP237, with CP247 and in the assay with CP265 was “inactive” in each case. Also, the outcome with CP238, with CP250, with CP252, with CP256, in the assay on CP260 and in the assay with CP262 was inactive. Further, the result in the assay with CP266 was inactive.

Consider `CCN1CCC[C@H]1CNC(=O)c1cc(S(N)(=O)=O)ccc1OC`, for which the Potency entry with CP237, in the assay with CP247 and with CP265 was “inactive” in each case. The compound was classed as inactive with CP238, in the assay on CP250, in the assay on CP252, with CP256, with CP260 and in the assay on CP262. In the assay on CP266, the outcome was inactive.

For the compound `CCOC(=O)O[C@]1(C(=O)OCCl)CC[C@@H]2[C@H]3CCC4=CC(=O)C=C[C@]4(C)[C@@H]3[C@@H](O)C[C@@]21C`, the Potency entry in the assay with CP237, in the assay with CP247 and with CP265 was “inactive” in each case. Further, the call with CP238, in the assay on CP250, in the assay on CP252, in the assay on CP256, in the assay on CP260 and in the assay on CP262 was inactive.

Take `NC(N)=Nc1nc(CSCC/C(N)=N/S(N)(=O)=O)cs1`: the Potency entry in the assay with CP237, in the assay with CP247 and in the assay on CP265 was “inactive” throughout. The compound was called inactive in the assay with CP238, in the assay with CP250, with CP252, in the assay on CP256, in the assay with CP260 and in the assay on CP262. Further, in the assay on CP266, the outcome was inactive.

For the compound `CC(=O)c1ccc(S(=O)(=O)NC(=O)NC2CCCCC2)cc1`, the Potency result with CP237, in the assay on CP247 and in the assay on CP265 was “inactive” in each case. The compound was called inactive in the assay with CP238, in the assay on CP250, in the assay on CP252, with CP256, with CP260 and in the assay on CP262. Further, the outcome in the assay on CP266 was inactive.

As for `CC1(C)O[C@H]2C[C@@H]3[C@H]4CCC5=CC(=O)C=C[C@]5(C)[C@@]4(F)[C@@H](O)C[C@]3(C)[C@]2(C(=O)CO)O1`, the Potency result in the assay with CP237, in the assay with CP247 and with CP265 was “inactive” throughout. Moreover, the compound was classed as inactive in the assay with CP238, in the assay on CP250, in the assay on CP252, with CP256, with CP260 and in the assay with CP262.
